Laboratory results published in PubChem BioAssay (NCATS).
Records with an inconclusive call do not appear. Active and inactive are the calls of the source. Calls come from the whole dose curve; as a rule, active = well fitted curve in the direction sought with a large enough effect; inconclusive = small, poorly fitted or top-dose-only effect, or another doubt; inactive = no such curve, though single readings can be large; an effect the other way counts as inactive or inconclusive.

Legend:
[1] = target: Rap guanine nucleotide exchange factor 3 (Homo sapiens) (UniProt O95398); assay: Confirmatory qHTS for antagonist of cAMP-regulated guanine nucleotide exchange factor 3 (EPAC1) (AID 1645880); settings: EPAC1 Rap1B-BODIPY-GDP exchange, fluorescence; activity, negative = inhibition: at 115 µM (top of the series); note: nearly all actives have a fitted effect of over 55% in size; note: potency is the fitted concentration of half-maximal effect;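 for activity, negative = inhibition: plate controls were DMSO only for no effect and full effect of the ATA control for full effect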
Summary of the method: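 Nucleotide exchange uses 100 nM EPAC1, 250 nM RAP1B-BODIPY-GDP and 50 uM GDP, with compounds in a concentration-titration series. After 5 min at room temperature, fluorescence (480 nm ex/540 nm em) is read every 5 min for 30 min. Data are normalized to control ATA and DMSO.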

[2] = target: Rap guanine nucleotide exchange factor 3 (Homo sapiens) (UniProt O95398); assay: Confirmatory qHTS for agonist of cAMP-regulated guanine nucleotide exchange factor 3 (EPAC1) (AID 1645881); note: nearly all actives have a fitted effect of over 75% in size; note: potency is the fitted concentration of half-maximal effect;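 for activation: EPAC1 catalysed release of BODIPY-GDP from Rap1B seen as fluorescence loss; 100% = effect of cAMP agonist control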
[3] = target: Rap guanine nucleotide exchange factor 4 (Homo sapiens) (UniProt Q8WZA2); assay: Confirmatory qHTS for agonist of cAMP-regulated guanine nucleotide exchange factor 4 (EPAC2) (AID 1645884);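 note: nucleotide exchange releases bodipy-GDP from Rap1 and this lowers its fluorescence; nearly all actives have a fitted effect of over 65% in size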; note: potency is the fitted concentration of half-maximal effect; for activation: % is set by controls: 0 for no effect and ±100 for the full control effect
[4] = target: Rap guanine nucleotide exchange factor 4 (Homo sapiens) (UniProt Q8WZA2); assay: Confirmatory qHTS for antagonist of cAMP-regulated guanine nucleotide exchange factor 4 (EPAC2) (AID 1645885); note: nearly all actives have a fitted effect of over 25% in size; note: potency is the fitted concentration of half-maximal effect; for activity change, negative = inhibition: % is set by controls: 0 for no effect and ±100 for the full control effect
[5] = target: Rap guanine nucleotide exchange factor 3 (Homo sapiens) (UniProt O95398); assay: Counterscreen qHTS for antagonist of cAMP-regulated guanine nucleotide exchange factor 3 (EPAC1) (AID 1645888);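 note: fluorescence loss as bound BODIPY-GDP is released from Rap1B; % of control where 0% means no effect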
Summary of the method: (§1)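 Measured: fluorescence of BODIPY-GDP bound to Rap1B, which falls as exchange proceeds. Conditions include 50 uM competing GDP, 5 and 30 min reads, and a later cAMP challenge for antagonist detection.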

[6] = target: Rap guanine nucleotide exchange factor 3 (Homo sapiens) (UniProt O95398); assay: Counterscreen qHTS for agonist of cAMP-regulated guanine nucleotide exchange factor 3 (EPAC1) (AID 1645889); note: nearly all actives have a fitted effect of over 40% in size; note: potency is the fitted concentration of half-maximal effect; for activation: % of control where 0% means no effect
Summary of the method: as §1

Chain of Rap guanine nucleotide exchange factor 3 (Homo sapiens) (O95398 whole entry, looked up): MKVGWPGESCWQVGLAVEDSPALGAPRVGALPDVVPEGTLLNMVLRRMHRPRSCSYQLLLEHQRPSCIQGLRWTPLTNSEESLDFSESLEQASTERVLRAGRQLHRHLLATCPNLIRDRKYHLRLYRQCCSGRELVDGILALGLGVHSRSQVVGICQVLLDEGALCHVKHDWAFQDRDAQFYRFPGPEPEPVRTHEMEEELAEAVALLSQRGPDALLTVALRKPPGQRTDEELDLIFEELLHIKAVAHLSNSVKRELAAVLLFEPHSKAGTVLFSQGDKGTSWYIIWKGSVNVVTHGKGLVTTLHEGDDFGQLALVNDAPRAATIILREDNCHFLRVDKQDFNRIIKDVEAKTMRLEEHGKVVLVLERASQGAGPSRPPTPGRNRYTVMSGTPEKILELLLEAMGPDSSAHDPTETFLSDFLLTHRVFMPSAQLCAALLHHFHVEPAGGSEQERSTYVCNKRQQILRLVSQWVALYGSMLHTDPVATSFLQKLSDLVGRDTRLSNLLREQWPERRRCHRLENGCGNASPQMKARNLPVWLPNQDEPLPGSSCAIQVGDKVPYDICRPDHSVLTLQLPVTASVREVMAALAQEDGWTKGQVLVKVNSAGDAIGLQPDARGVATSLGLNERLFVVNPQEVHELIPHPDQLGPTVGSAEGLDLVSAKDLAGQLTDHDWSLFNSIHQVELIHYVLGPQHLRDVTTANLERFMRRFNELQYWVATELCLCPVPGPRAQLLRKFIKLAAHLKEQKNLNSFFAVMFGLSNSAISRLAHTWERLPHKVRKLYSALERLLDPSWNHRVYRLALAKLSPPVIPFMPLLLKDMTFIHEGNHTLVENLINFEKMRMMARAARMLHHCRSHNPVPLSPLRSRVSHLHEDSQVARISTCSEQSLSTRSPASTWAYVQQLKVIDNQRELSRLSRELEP
Chain of Rap guanine nucleotide exchange factor 4 (Homo sapiens) (Q8WZA2 whole entry, looked up): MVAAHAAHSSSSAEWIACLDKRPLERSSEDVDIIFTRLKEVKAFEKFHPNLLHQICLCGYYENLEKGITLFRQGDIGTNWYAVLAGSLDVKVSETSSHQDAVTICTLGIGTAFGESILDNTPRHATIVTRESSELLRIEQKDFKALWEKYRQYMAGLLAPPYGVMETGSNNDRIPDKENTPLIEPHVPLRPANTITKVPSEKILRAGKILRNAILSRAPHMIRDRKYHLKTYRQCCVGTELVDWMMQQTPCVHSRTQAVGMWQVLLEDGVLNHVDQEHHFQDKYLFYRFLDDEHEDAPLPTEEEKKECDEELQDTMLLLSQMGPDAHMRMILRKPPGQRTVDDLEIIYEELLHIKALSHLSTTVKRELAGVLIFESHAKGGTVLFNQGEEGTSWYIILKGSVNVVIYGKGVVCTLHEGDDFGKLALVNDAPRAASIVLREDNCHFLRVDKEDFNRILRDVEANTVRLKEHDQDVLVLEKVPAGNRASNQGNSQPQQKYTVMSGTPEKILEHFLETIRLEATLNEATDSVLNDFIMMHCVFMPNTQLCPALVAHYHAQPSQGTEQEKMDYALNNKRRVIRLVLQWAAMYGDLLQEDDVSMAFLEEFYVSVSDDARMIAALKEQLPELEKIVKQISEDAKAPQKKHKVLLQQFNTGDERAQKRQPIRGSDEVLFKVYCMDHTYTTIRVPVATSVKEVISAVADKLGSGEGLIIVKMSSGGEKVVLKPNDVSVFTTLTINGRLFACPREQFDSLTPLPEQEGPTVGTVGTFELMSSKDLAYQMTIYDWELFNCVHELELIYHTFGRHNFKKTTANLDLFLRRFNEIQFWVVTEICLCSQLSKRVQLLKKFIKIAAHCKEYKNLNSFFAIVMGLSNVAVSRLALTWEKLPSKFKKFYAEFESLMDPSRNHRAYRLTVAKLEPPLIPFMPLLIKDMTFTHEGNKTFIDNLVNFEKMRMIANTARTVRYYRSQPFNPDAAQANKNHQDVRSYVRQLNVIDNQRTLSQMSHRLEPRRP

CC(=O)c1ccc(NC(=O)c2ccc3c(c2)C(=O)N(c2ccccn2)C3=O)cc1
inactive: Potency [2] | Potency [3]
active: Potency [1] 8.49 µM

Cc1cc(/C=C2\SC(=S)NC2=O)cc(C)c1O
active: Potency [1] 33.8 µM | Potency [4] 0.675 µM
inactive: Potency [2] | Potency [3]

CCOC(=O)c1c(NC(=O)c2ccccc2OCC)sc2c1CCC(CC)C2 (stereo not given)
inactive: Potency [1] | Potency [2] | Potency [3] | Potency [4] | Potency [5] | Potency [6]

COc1cc2c(c(OC)c1OC)C(c1ccc3c(c1)OCO3)CC(=O)O2 (stereo not given)
inactive: Potency [1] | Potency [2] | activation [3] 4.62% [at 17.1 µM, percent relative to cAMP agonist control] | Potency [4] | activity change, negative = inhibition [5] -9.71% [at 30.8 µM] | activation [6] 18.7% [at 30.8 µM]

CCN(CC)c1ccc2cc(C(C)=O)c(=O)oc2c1
inactive: Potency [1] | Potency [4] | Potency [5]
active: Potency [2] 89.1 µM | Potency [3] 100 µM | Potency [6] 50.1 µM

CSc1ccccc1NC(=O)CN(c1ccccc1)S(=O)(=O)N(C)C
inactive: Potency [1] | Potency [2] | Potency [3] | Potency [4] | Potency [5] | Potency [6]

O=C1CCc2cc(NS(=O)(=O)c3ccc([N+](=O)[O-])cc3)cc3c2N1CC3
inactive: Potency [1] | Potency [2] | Potency [3] | Potency [4] | Potency [5] | Potency [6]

COc1ccccc1CNC(=O)C1(C)CCN1Cc1ccc(OC(F)(F)F)cc1 (stereo not given)
active: Potency [1] 67.5 µM | Potency [4] 53.6 µM
inactive: Potency [2] | Potency [3]

CC(OC(=O)CC1CCCCC1)C(=O)Nc1ccc(S(N)(=O)=O)cc1 (stereo not given)
inactive: Potency [1] | Potency [2] | activation [3] 2.89% [at 17.1 µM, percent relative to cAMP agonist control] | Potency [4] | activity change, negative = inhibition [5] -10.1% [at 30.8 µM]

CC1CCCN(C(=O)c2cccc(S(=O)(=O)Nc3cc(C(F)(F)F)ccc3Cl)c2)C1 (stereo not given)
inactive: Potency [2] | Potency [3] | Potency [5] | Potency [6]
active: Potency [1] 21.3 µM | Potency [4] 26.9 µM

COc1cnc(-c2ccccc2)c(-c2ccccc2)n1
inactive: Potency [1] | Potency [2] | activation [3] 7.78% [at 17.1 µM, percent relative to cAMP agonist control] | Potency [4] | activity change, negative = inhibition [5] -6.36% [at 30.8 µM] | activation [6] -4.28% [at 30.8 µM]

NC1=C(Cl)C(=O)c2ccc(S(N)(=O)=O)cc2C1=O
inactive: Potency [2] | Potency [3]
active: Potency [1] 75.7 µM

CN(C(=O)CSc1nc2[nH]ncc2c(=O)[nH]1)c1ccccc1
inactive: Potency [1] | Potency [2] | activation [3] 1.67% [at 17.1 µM, percent relative to cAMP agonist control] | Potency [4] | activity change, negative = inhibition [5] -21.3% [at 30.8 µM] | activation [6] -11.1% [at 30.8 µM]

Cc1ccc(OCC(=O)OC(C)CN(C)Cc2ccccc2)cc1 (stereo not given)
inactive: Potency [1] | Potency [2] | activation [3] 4.43% [at 17.1 µM, percent relative to cAMP agonist control] | Potency [4] | activity change, negative = inhibition [5] 8.78% [at 30.8 µM] | activation [6] 10.6% [at 30.8 µM]

N#Cc1c(N2CCCCC2)nc(N)c2c(N)nc(SCC(=O)O)cc12
active: Potency [1] 31.6 µM
inactive: Potency [2] | activation [3] 13.6% [at 17.1 µM, percent relative to cAMP agonist control] | Potency [4]

Cc1ccc(C2CC(=O)Oc3cc(C)c(Br)c(C)c32)cc1 (stereo not given)
inactive: Potency [1] | Potency [2] | Potency [3] | Potency [5] | Potency [6]
active: Potency [4] 2.13 µM

CC(OC(=O)/C(C#N)=C/c1ccc(N(C)C)cc1)C(=O)N(C)c1ccccc1 (stereo not given)
inactive: Potency [1] | activation [3] 3.03% [at 17.1 µM, percent relative to cAMP agonist control] | Potency [4] | activity change, negative = inhibition [5] -2.82% [at 30.8 µM] | activation [6] 20.3% [at 30.8 µM]
active: Potency [2] 50.1 µM

CC1=CC(C)(C)N(C(=O)c2ccc(F)cc2)c2cc3c(cc21)OCO3
inactive: Potency [1] | Potency [2] | Potency [3]

CCc1nc2c(OCc3ccc(C(=O)N(C)C)cc3)cccn2c1N(C)C(=O)c1ccc(C)cc1
inactive: Potency [1] | Potency [2] | activation [3] 2.55% [at 17.1 µM, percent relative to cAMP agonist control] | Potency [4] | activity change, negative = inhibition [5] -28.5% [at 30.8 µM] | activation [6] 21.1% [at 30.8 µM]

COC(=O)c1cc2occc2n1Cc1cccc(C)c1
inactive: Potency [1] | Potency [2] | Potency [3] | Potency [4] | Potency [5] | Potency [6]

COc1ccc(-c2cc3c(c4c2ccn4C)C2CCC3O2)cc1OC (stereo not given)
inactive: Potency [1] | Potency [2] | activation [3] 6.95% [at 17.1 µM, percent relative to cAMP agonist control] | Potency [4] | activity change, negative = inhibition [5] 9.79% [at 30.8 µM] | activation [6] 10.3% [at 30.8 µM]

CCCCc1nc(SCCOC)c2c(=O)n(C)c(=O)n(C)c2n1
inactive: Potency [1] | Potency [2] | activation [3] 4.93% [at 17.1 µM, percent relative to cAMP agonist control] | Potency [4] | activity change, negative = inhibition [5] -15.9% [at 30.8 µM] | activation [6] -0.239% [at 30.8 µM]

COc1ccc(/C=N/Nc2ncnc3sc(C)c(C)c23)cc1
inactive: Potency [1] | Potency [2] | Potency [3] | Potency [4] | Potency [5] | Potency [6]

C/C(CC(=O)Nc1ccc2ccccc2c1)=N\NC(=O)c1ccc(O)c(O)c1
active: Potency [1] 53.6 µM
inactive: Potency [2] | Potency [3] | Potency [4] | Potency [5] | Potency [6]

Cc1ccc(S(=O)(=O)CCC(=O)Nc2sccc2C#N)cc1
inactive: Potency [1] | Potency [2] | activation [3] 6.67% [at 17.1 µM, percent relative to cAMP agonist control] | Potency [4] | activity change, negative = inhibition [5] -10.4% [at 30.8 µM] | activation [6] 34.4% [at 30.8 µM]

Cc1cccc(NC(=O)c2cc(S(=O)(=O)N(C)c3ccc(F)cc3)ccc2Cl)n1
inactive: Potency [1] | Potency [2] | Potency [3] | Potency [4] | Potency [5] | Potency [6]

Cc1ccc(C)c(S(=O)(=O)N2CCN(C(=O)CCc3nc4ccccc4c(=O)[nH]3)CC2)c1
inactive: Potency [1] | Potency [2] | activation [3] 4.63% [at 17.1 µM, percent relative to cAMP agonist control] | Potency [4] | activity change, negative = inhibition [5] -11.5% [at 30.8 µM] | activation [6] 23.6% [at 30.8 µM]

CN(Cc1ccc(Cl)cc1Cl)C(=O)CN1C(=O)NC2(CCCC2)C1=O
inactive: Potency [1] | Potency [2] | Potency [3] | Potency [4] | Potency [5] | Potency [6]

O=C1CCC([N+](=O)[O-])C(c2cccc3ccccc23)N1 (stereo not given)
inactive: Potency [1] | Potency [2] | activation [3] 0% [at 17.1 µM, percent relative to cAMP agonist control] | Potency [4] | activity change, negative = inhibition [5] -21.9% [at 30.8 µM]

Cc1ccc(C(=O)N2CCN(c3ccccc3)CC2)cc1S(=O)(=O)N1CCOCC1
inactive: Potency [1] | Potency [2] | Potency [3] | Potency [4] | Potency [5] | Potency [6]

COc1ccc(-c2nc(C)ncc2-c2ccccc2)c(O)c1
inactive: Potency [1] | Potency [2] | activation [3] -0.293% [at 17.1 µM, percent relative to cAMP agonist control] | Potency [4] | activity change, negative = inhibition [5] -10.8% [at 30.8 µM]

COc1cccc(-c2nc(SCC(=O)Nc3nc(-c4ccccc4)c(C)s3)[nH]c(=O)c2C#N)c1
inactive: Potency [2] | Potency [3] | Potency [4] | Potency [5] | Potency [6]
active: Potency [1] 75.7 µM

C/C(CC(=O)Nc1ccc(Cl)c(C(F)(F)F)c1)=N\NC(=O)c1cnccn1
inactive: Potency [1] | Potency [2] | Potency [3] | Potency [4] | Potency [5] | Potency [6]

O=C(O)C(c1ccccc1)N1C(=O)/C(=C/c2cccs2)SC1=S (stereo not given)
inactive: Potency [2] | activation [3] 2.04% [at 17.1 µM, percent relative to cAMP agonist control] | Potency [4] | activity change, negative = inhibition [5] -23.4% [at 30.8 µM] | activation [6] 6.75% [at 30.8 µM]
active: Potency [1] 39.8 µM

Cc1ccc(OCCn2c(=O)n(C)c3ccccc32)cc1
active: Potency [4] 67.5 µM
inactive: Potency [1] | Potency [2] | Potency [3] | Potency [5]

N#Cc1c(-c2cccs2)nc(SCc2ccc(Cl)cc2)[nH]c1=O
active: Potency [1] 42.6 µM
inactive: Potency [2] | Potency [3] | Potency [4] | Potency [5] | Potency [6]

COc1ccc(C2c3ccsc3CCN2C(C)=O)cc1 (stereo not given)
inactive: Potency [1] | Potency [2] | Potency [3] | Potency [4] | Potency [5] | Potency [6]

O=C(c1sc2cc(F)ccc2c1Cl)N1CCN(c2ccccc2)CC1
inactive: Potency [1] | Potency [2] | Potency [3]

Cc1cc2oc(=O)cc(CN3CCCC3)c2cc1Cl
inactive: Potency [1] | Potency [2] | activation [3] -3.71% [at 17.1 µM, percent relative to cAMP agonist control] | Potency [4] | activity change, negative = inhibition [5] 3.14% [at 30.8 µM]

Cc1noc(C)c1S(=O)(=O)Nc1ccc2c(c1)C(=O)N([C@@H](C)CO)C[C@@H](C)[C@@H](CN(C)CC1CCCCC1)OCCCC[C@@H](C)O2
inactive: Potency [1] | Potency [2] | Potency [3] | Potency [4] | Potency [5] | Potency [6]

Cc1c(C(=O)N2CCC2)oc2ccc(Br)cc12
active: Potency [4] 33.8 µM
inactive: Potency [1] | Potency [2] | Potency [3] | Potency [5] | Potency [6]

CCOC(=O)C1(c2ccccc2)SC(C(=O)OCC)(c2ccccc2)S1 (stereo not given)
inactive: Potency [1] | Potency [2] | Potency [3] | Potency [5] | Potency [6]
active: Potency [4] 53.6 µM

CC[C@]12c3[nH]c4cc(-c5ccco5)ccc4c3CCN1C(=O)[C@@H](CC(=O)NCCCOC)C[C@@H]2C(=O)N1CCN(C(=O)C2CC2)CC1
inactive: Potency [1] | Potency [2] | activation [3] 9.39% [at 17.1 µM, percent relative to cAMP agonist control] | Potency [4] | activity change, negative = inhibition [5] -21.4% [at 30.8 µM] | activation [6] -1.13% [at 30.8 µM]
